Reference: ChEMBL document CHEMBL4513216, “Probing the Open Global Health Chemical Diversity Library for Multistage-Active Starting Points for Next-Generation Antimalarials” (ACS Infect Dis, 2020)
The whole screen tested about 68,000 compounds, of which about 2,700 (4%) showed an effect of 50% or more. Only a selection was taken, and strong results are over-represented in it overall.

These molecules were tested on Plasmodium berghei (assay: Screen against P. berghei liver stage (PbLuc), transformed with Luciferase, at 2uM). Conditions: tested at 2 uM.
Assay type: functional, HepG2

SMILES	INHIBITION
Cc1nn(CC(=O)Nc2cccc(F)c2)c(N)c1C#N	-33.61%
NS(=O)(=O)c1ccc(NCc2ccco2)c2ncccc12	7.3%
O=C(c1c(F)cc(Br)cc1F)N1CCc2cnccc21	-62.99%
COc1ccc(CN2CC(O)CN(C(=O)c3ccccc3)CC2=O)cc1 (stereo unspecified)	-21.31%
O=C(COCC(=O)N1CCCCCC1)NCc1cccc(Br)c1	50.97%
Cn1cc(CN2CCc3nc(-c4ccccn4)nc(O)c3C2)cn1	-21.74%
CN1CCCC1CNC(=O)CCOc1ccc(Br)cc1 (stereo unspecified)	-80.31%
CC(NC(=O)CCCOc1ccccc1Cl)c1ccncc1 (stereo unspecified)	-37.84%
CC(=O)N1C[C@H]2CC[C@@H](C1)N(S(=O)(=O)c1ccc(C#N)cc1Cl)C2	-0.38%
O=C(O)c1c(-c2cncnc2)ncc2c1CCN(Cc1cccnc1)C2	11.98%
CN(C)C1CCN(C(=O)c2cc(-c3ccn(C)n3)n3ccccc23)CC1	-40.37%
CNc1ccc(C)cc1C(=O)N1CCCC2(CCNC2)C1 (stereo unspecified)	8.3%
COC(=O)c1sc2cccc(F)c2c1CNC(=O)C1CC1	15.28%
O=C(N[C@H]1CN2CCC1CC2)c1cc(Cn2cnc3ccccc32)[nH]n1	48.93%
Cc1ccc(CN2CCC3(CC2)CC(c2cccnc2)C(=O)N3C)o1 (stereo unspecified)	8.6%
CN(C)C1(CNc2nccc(C3CCCC3)n2)CCOCC1	1.1%
CCCNc1ncc(CN2CCC3(CC2)CNC(=O)C3)cn1	29.94%
CN(C)C(C(=O)N1CC(c2ccccn2)C1)c1cccc(F)c1 (stereo unspecified)	12.35%
CC(C)OCCN1CCC(C(=O)c2cc(F)ccc2F)CC1	50.76%

SMILES	INHIBITION
O=c1[nH]c(NCCO)nc2c1C1(CCCCC1)Cc1ccccc1-2	53.55%
CC(C)C(=O)N1Cc2ccccc2CC2(CCCCN2C)C1 (stereo unspecified)	6.2%
CN(C)S(=O)(=O)N1CCOC(c2cccc(-c3cncnc3)n2)C1 (stereo unspecified)	-12.93%
C[C@@H]1CN(Cc2ccco2)CCN1C(=O)Cc1ccccc1F	50.68%
Cc1nc2c(c(=O)[nH]1)CN(Cc1ccc3c(c1)CCCN3C)CC2	30.25%
Cn1nc(Br)c2c(NCCN)ncnc21	60%
O=C(CCCc1ncc(-c2ccccc2)o1)N1CCN(CCO)CC1	56.67%
Cc1noc(C(C)C)c1C(=O)NCCN1CCOCC1	32.63%
NC(=O)C1CN(C(=O)Nc2cc(Cl)cc(Cl)c2)CCO1 (stereo unspecified)	80.56%
COCCN1CC[C@]2(CN(Cc3cccnc3)C[C@H]2C)C1=O	49.07%
CCc1nnc2ccc(N3CCN(S(=O)(=O)c4ccc(C)s4)CC3)nn12	-37.47%
CCn1nc(C)c(CNC(=O)c2cn(CC3CCCO3)nn2)c1C (stereo unspecified)	-32.59%
Cc1cc(O)n(-c2ccccc2Cl)c(=O)c1C#N	3.1%
CCN1CCN(C(=O)c2ccc(=O)n(C)c2)c2ccccc21	-22.63%
O=c1nc(SCc2cccnc2)c2c(n1CCO)CCCC2	13.46%
Cc1csc(C(Cc2ccsc2)NC(=O)CN(C)Cc2cccnc2)n1 (stereo unspecified)	55.29%
COc1cccc(-n2nnc(C(=O)N3CCCC3)c2C)c1	-32.49%
CN(Cc1ccon1)C(=O)C1CC(=O)N(Cc2ccncc2)C1 (stereo unspecified)	15.96%
CC(CN1CCOCC1)N(Cc1ccccc1)Cc1ccncc1 (stereo unspecified)	8.73%

SMILES	INHIBITION
COCCC1COC2(CCN(C(=O)C3CCC3)CC2)C1 (stereo unspecified)	-18.7%
CN1CCC(O)(CNC(=O)c2cc(COc3cccc(F)c3)[nH]n2)CC1	-13.79%
CCSCCNC(=O)Nc1cc(C(=O)N2CCOCC2)ccc1Cl	-0.24%
Cc1nn(C)c(Oc2ccc(Cl)cc2)c1CN1CCOC(CN)C1 (stereo unspecified)	48.21%
O=C(Cn1nc(Br)nc1Br)N1CCCC1	-14.58%
O=C(c1ccoc1)N1CCc2ncnc(NCc3ccccn3)c2CC1	1.01%
COc1ccc(CNC(=O)NC2CCN(CC3CCCC3)CC2)cn1	-17.01%
Cc1cc(C)cc(CN2CCN(Cc3cccc(CCN)c3)CC2=O)c1	61.75%
COC(CNC(=O)c1ccc(NC(C)=O)cc1)c1cccc(Cl)c1 (stereo unspecified)	-8.34%
Cc1cccc(C2(CNC(=O)CCNS(C)(=O)=O)CCCC2)c1	3.9%
Cc1cc(C)n(CCCC(=O)N2CCc3ncc(Cl)cc3C2)n1	51.99%
COC(=O)CCCn1ccnc1-c1ccccc1	1.42%
O=C(c1ccccc1-c1nnn[nH]1)N1CCOC(C(F)(F)F)C1 (stereo unspecified)	-12.13%
COc1cc(C)c(S(=O)(=O)CC(=O)N(C)C2CC2)cc1OC	51.87%
CCc1nnc2n1CCN(C(=O)c1cc(C)n(-c3ccccc3)c1C)C2	-68.26%
COC(=O)[C@H](C)NC(=O)c1cc(-c2cccc(Cl)c2)no1	11.28%
CC(O)CCn1ccc2[nH]c(=O)c(C#N)cc2c1=O (stereo unspecified)	44.41%
CN(C)CCN1CCN(C(=O)c2ccn(C)c(=O)c2)CC1	5.59%
